# Screens (PubChem BioAssay)
# Sampled rows, rich in hits. Any-hit rate of the full collection: about 12%.
# HP1b binding inh: inhibitors of HP1-beta chromodomain binding to methylated histone tails; AID 540317; hit rate 0.56% among 390,000; Potency, µM (titrated, usually from 114 µM), inactives show top-dose activity change, negative = inhibition, most hits filed as inhibitors; AlphaScreen HP1-beta / biotin-H3K9me3 peptide binding; P83916; further: potency means the concentration at half of the fitted maximal effect; nearly all actives have a fitted effect of over 70% in size
#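 Compound inhibition of the preformed complex between 50 nM HP1-beta and 50 nM biotinylated H3K9me3 peptide was read by AlphaScreen. Buffer was PBS pH 7.4 with 0.01% Tween-20. Incubations ran 30 min at room temperature, with 10 ug/mL donor/acceptor beads.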
# Sfp PPTase inh: inhibitors of Bacillus subtilis Sfp phosphopantetheinyl transferase. hit rate 3.5% among 310,000. Q9F4F7. Biochemical Sfp PPTase activity, qHTS. Potency, µM, for inactives: largest response in the series, negative = inhibition, actives largely listed as inhibitors;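 further: the enzyme is Sfp with the accession as filed and its product quenches rhodamine fluorescence; potency means the concentration at half of the fitted maximal effect; 0% = enzyme reaction without inhibitor and -100% = no enzyme wells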
#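 Compounds were incubated with enzyme (final 15 nM) for 15 min at room temperature before substrate addition started the reaction. Fluorescence at 525 nm excitation, 598 nm emission was recorded immediately and after 30 minutes.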
# BAZ2B block: inhibitors of human BAZ2B bromodomain; AlphaScreen BAZ2B-H3K14Ac peptide displacement; Potency, µM (doses to about 114 µM), for the others: top-dose activity change, negative = inhibition, most hits filed as inhibitors; hit rate 4.4% among 360,000; further: potency means the concentration at half of the fitted maximal effect; on the % scale 0 is the no-effect control and ±100 the full control effect; nearly all actives have a fitted effect of over 60% in size
#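 AlphaScreen luminescence quantifies BAZ2B engagement of H3K14Ac peptide; the protein and biotinylated peptide are both at 50 nM final, buffer PBS pH 7.4 with 0.01% Tween-20, all steps at room temperature.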
# L3MBTL1 inh-1: L3MBTL1 (human) inhibition; Q9Y468; AlphaScreen L3MBTL1–H3K9me1 peptide binding; Potency, µM (series often up to 57.1 µM), without a hit: at the highest dose activity, negative = inhibition, usual class: inhibitors; hit rate 0.66% among 230,000; further: potency means the concentration at half of the fitted maximal effect; on the % scale 0 is the no-effect control and ±100 the full control effect; nearly all actives have a fitted effect of over 60% in size
#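 Displacement of a biotinylated histone H3(1-15) peptide monomethylated at Lys9 (75 nM) from L3MBTL1 (50 nM) was measured by AlphaScreen after a 30 min room-temperature compound incubation; cefsulodin titration served as intraplate control.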
# JMJD2A Tudor inh: JMJD2A Tudor domain (human) inhibition | hit rate 4.4% among 390,000 | Potency, µM (top dose mostly 114 µM), without a hit: top-dose activity change, negative = inhibition, actives largely listed as inhibitors | AlphaScreen JMJD2A-Tudor / H3K4me3 peptide binding; further: potency means the concentration at half of the fitted maximal effect; on the % scale 0 is the no-effect control and ±100 the full control effect; nearly all actives have a fitted effect of over 50% in size
# Target sequence (O75164 whole entry, looked up, the tested form may be a part): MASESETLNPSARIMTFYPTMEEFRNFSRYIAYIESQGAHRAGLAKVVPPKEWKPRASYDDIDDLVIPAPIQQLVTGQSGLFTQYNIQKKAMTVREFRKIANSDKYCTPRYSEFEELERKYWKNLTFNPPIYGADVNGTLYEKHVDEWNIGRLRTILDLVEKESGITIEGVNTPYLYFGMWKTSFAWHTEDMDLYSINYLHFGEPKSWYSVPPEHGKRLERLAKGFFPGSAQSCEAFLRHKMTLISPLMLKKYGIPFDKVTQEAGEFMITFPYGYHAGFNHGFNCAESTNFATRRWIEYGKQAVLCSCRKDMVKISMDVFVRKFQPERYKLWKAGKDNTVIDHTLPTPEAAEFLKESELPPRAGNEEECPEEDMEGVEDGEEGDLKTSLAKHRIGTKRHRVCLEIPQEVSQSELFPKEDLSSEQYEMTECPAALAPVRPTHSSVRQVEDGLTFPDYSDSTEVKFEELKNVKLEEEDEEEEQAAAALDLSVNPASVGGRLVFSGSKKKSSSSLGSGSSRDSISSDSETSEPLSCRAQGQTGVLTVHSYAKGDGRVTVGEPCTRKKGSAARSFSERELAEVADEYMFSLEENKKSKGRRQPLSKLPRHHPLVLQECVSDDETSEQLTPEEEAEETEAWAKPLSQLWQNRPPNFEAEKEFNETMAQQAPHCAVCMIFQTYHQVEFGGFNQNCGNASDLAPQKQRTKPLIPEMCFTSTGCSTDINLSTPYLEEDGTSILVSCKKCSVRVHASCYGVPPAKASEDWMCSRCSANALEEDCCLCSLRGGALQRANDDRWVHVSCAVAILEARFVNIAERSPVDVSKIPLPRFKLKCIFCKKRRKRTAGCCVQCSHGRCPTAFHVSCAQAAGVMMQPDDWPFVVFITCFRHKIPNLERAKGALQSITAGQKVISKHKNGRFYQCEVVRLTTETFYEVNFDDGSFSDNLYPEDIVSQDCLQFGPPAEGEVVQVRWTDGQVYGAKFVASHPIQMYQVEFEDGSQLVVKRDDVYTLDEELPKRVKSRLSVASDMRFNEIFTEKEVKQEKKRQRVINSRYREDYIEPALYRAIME
# G9a block: blocks human histone lysine methyltransferase G9a. Q96KQ7. G9a H3K9 monomethylation, AlphaScreen, 2 h. Potency, µM (highest dose often 102 µM), without a hit: top-dose activity, negative = inhibition, most hits filed as inhibitors. hit rate 8.8% among 350,000. AID 504332; further: potency means the concentration at half of the fitted maximal effect; on the % scale 0 is the no-effect control and ±100 the full control effect; nearly all actives have a fitted effect of over 75% in size
#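 Enzyme 20 nM + cpd, 15 min RT; add b-H3K9 pep 500 nM / SAM 20 uM; 2 h RT; anti-H3K9me1 Ab 0.5 ug/mL + SA donor / anti-rabbit acceptor beads 20 ug/mL each, 10 min; AlphaScreen read.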
# L3MBTL1 inh-2: validation of human L3MBTL1 methyl-lysine binding inhibitors; hit rate 91% among 500; Potency, µM, hits mostly inhibitors; shares compounds with L3MBTL1 inh-1; L3MBTL1 methyl-lysine binding inhibition, biochemical qHTS; further: potency means the concentration at half of the fitted maximal effect; nearly all actives have a fitted effect of over 70% in size
# AlphaScreen ctr2: interferes with AlphaScreen signal in L3MBTL1 counterscreen. shares compounds with L3MBTL1 inh-1. AlphaScreen counterscreen, signal inhibition. Potency, µM (top dose mostly 57.1 µM), for the others: at the highest dose activity change, negative = inhibition, actives largely listed as inhibitors. 500 tested, under 10 active. AID 602224; further: potency means the concentration at half of the fitted maximal effect; 0% is about no effect
# ME-1 growth: ME-1 cell growth inhibition | shares compounds with BAZ2B block | ME-1 cell proliferation, ATP luminescence, 48 h | Potency, µM (series often up to 56.1 µM), for inactives: at the highest dose activity change, negative = inhibition, actives largely listed as inhibitors | hit rate 20% among 140 | AID 504370
# * marks the source's active call; other numbers are inactive results; ? = inconclusive; . = not tested or not shown; [ ] = another dose, or the depositor's remark. The call rests on the fitted dose curve; in most records, active means well fitted curve in the direction sought with a large enough effect; inconclusive means small, poorly fitted or top-dose-only effect, or another doubt; inactive means no such curve, though single readings can be large; an effect the other way counts as inactive or inconclusive.
SMILES,HP1b binding inh,Sfp PPTase inh,BAZ2B block,L3MBTL1 inh-1,JMJD2A Tudor inh,G9a block,L3MBTL1 inh-2,AlphaScreen ctr2,others
Cn1cnnc1SCC(=O)NCCc1ccccc1,-1%,7%,8%,.,-10%,17%,.,.,
CCCCCCCc1c(C#N)c(N)[nH]c(=S)c1C#N,7%,-3%,?,-22%,-28%,?,.,.,
O=C(CSc1ccsc1[N+](=O)[O-])Nc1cccc(F)c1,?,-14%,35µM*,28µM*,45µM*,50µM*,7.5*,-4%,
O=S(=O)(c1ccc(Cl)cc1)N1CCN(c2nc(-c3ccc(F)cc3)nc3cc(Cl)ccc23)CC1,53%,.,.,.,-3%,.,.,.,
Cc1ccc2c(CC(=O)OCC(=O)N(CC(C)C)c3c(N)n(Cc4ccccc4)c(=O)[nH]c3=O)coc2c1,-9%,.,?,32µM*,?,?,21*,9%,
CSC(N)=NCCC[C@H](N)C(=O)O,.,.,.,.,.,34%[59 µM],.,.,
Cc1ccc(C(=O)OCC(=O)c2ccc(CC(=O)N3CCOCC3)s2)c(C)c1,-36%,.,50µM*,20µM*,13µM*,45µM*,3*,8%,
Cc1cccc(N(C)C(=O)Cn2c(=O)oc3cc(S(=O)(=O)N4CCCCC4)ccc32)c1,8%,.,-1%,.,-17%,5%[59 µM],.,.,
CCOC(=O)CSc1nc(-c2ccccn2)ncc1OC,27%,3%,25µM*,22µM*,71µM*,?,27*,34%,
CCc1ccccc1NC(=O)CSc1ccsc1[N+](=O)[O-],-22%,-11%,50µM*,28µM*,?,?,24*,-3%,
COc1ccccc1CCn1c(=O)c(CCc2ccccc2)nc2cncnc21,.,27%,.,.,.,-2%[0.501 µM],.,.,
Cc1ccc(-c2csc3ncn(CC#N)c(=O)c23)cc1C,?,7%,50µM*,22µM*,50µM*,?,21*,13%,
CCN(CC)S(=O)(=O)c1ccc(N2CCOCC2)c(NC(=O)c2c3c(nc4ccccc24)CCC3)c1,-8%,15%,-38%,28µM*,?,-23%[59 µM],8.4*,0%,
COc1ccc2[nH]c(=O)cc(C(=O)O)c2c1,-7%,9%,50µM*,22µM*,?,35µM*,3.4*,0%,
CCOC(=O)c1cc(C)n(CC2CCC(C(=O)Nc3cc(OC)cc(OC)c3)CC2)c1C (stereo not given),33%,.,-29%,.,-26%,?,.,.,
COc1cnc(-c2ccccn2)nc1Oc1ccccc1,45%,7%,25µM*,32µM*,89µM*,-4%,21*,40%,
COc1cc(F)c(S(=O)(=O)N2CCN(S(=O)(=O)c3ccc(NC(C)=O)cc3)CC2)c(F)c1,.,.,.,.,-19%,.,.,.,
O=C(CSc1nnc(-c2ccc(C(F)(F)F)cn2)o1)Nc1ccccc1Cl,50%,71µM*,18µM*,32µM*,20µM*,25%,21*,1%,
S=C(Nc1ccccc1)Nc1cccc(Cl)c1Cl,32%,-21%,-7%,-5%,-15%,.,.,.,
Cc1nc(C)c(-c2ccc(SCc3cccc(F)c3)nn2)s1,42%,-21%,7%[57.1 µM],.,-3%,25%,.,.,
O=C(Nc1ccc2ccccc2c1)c1cn(-c2ccccc2)nc1-c1cccs1,9%,-5%,3%,-2%,-15%,14%[0.501 µM],.,.,
CN1CCc2c(sc3c2C(=O)NC(c2cccs2)N3)C1 (stereo not given),-18%,0%,-20%,-3%,?,?,.,.,
COc1cc(/C=C/[N+](=O)[O-])ccc1OCc1cccc(C(=O)O)c1,7%,14µM*,28µM*,28µM*,-31%,14µM*,?,2%,
CC(=O)Oc1cc2cccc(OC(C)=O)c(=O)c2c(OC(C)=O)c1OC(C)=O,?,-20%,1.6µM*,0.35µM*,8.9µM*,2.8µM*,1.5*,-11%,ME-1 growth=?
CCOC(=O)N1CCN(C(=O)COC(=O)CNC(=O)c2ccc(C)cc2)CC1,52%,.,-1%,3%,-11%,-24%,.,.,
SMILES,HP1b binding inh,Sfp PPTase inh,BAZ2B block,L3MBTL1 inh-1,JMJD2A Tudor inh,G9a block,L3MBTL1 inh-2,AlphaScreen ctr2,others
CCc1ccc(CNC(=O)c2ccc(Cn3c(=O)c4cccn4c4cccnc43)cc2)cc1,28%,.,-13%,.,-9%,2%[59 µM],.,.,
CC1(c2ccccc2)NC(=O)N(CC(=O)NNC(=O)c2ccccc2)C1=O (stereo not given),22%,9%,-16%,.,-4%,0%,.,.,
CC(=O)Oc1cc(C(=O)OCC(=O)N2CCc3ccccc3C2)cc(OC(C)=O)c1OC(C)=O,?,.,.,8.9µM*,1.6µM*,.,3*,3%,
COC(=O)c1c(NC(=O)Cc2coc3ccc(C(C)C)cc23)sc2c1CCC2,31%,.,?,.,-18%,?,.,.,
O=C(CSc1nnc(C2COc3ccccc3O2)o1)Nc1nccs1 (stereo not given),48%,-3%,40µM*,22µM*,79µM*,0%,?,13%,
CCCCN(CC)c1nc(C)nc2c1c(C)c(C)n2-c1c(C)cc(C)cc1C,.,-7%,.,.,.,.,.,.,
CN(C)C(CNC(=O)c1cc(-c2ccco2)nc2ccccc12)c1ccccc1 (stereo not given),-12%[57 µM],.,.,7.9µM*,?,.,2.7*,-6%,
